Assay outcomes: PubChem BioAssay, National Center for Advancing Translational Sciences (NCATS)
KB-V1 cytotox: kills drug-selected multidrug resistant KB-V1 cells; KB-V1 MDR cells viability, CellTiter-Glo, 72 h; Potency, µM (doses to about 46.1 µM), usual class: cytotoxic; 400,000 compounds, 3.4% hits; further: potency means the concentration at half of the fitted maximal effect; on the % scale 0 is the no-effect control and ±100 the full control effect; nearly all actives have a fitted effect of over 60% in size
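Cytotoxicity via CellTiter-Glo luminescence after 72 h compound exposure at 37 degrees C. Cells: drug-selected KB-V1 line, DMEM phenol-red free plus 10% FBS. Compounds tested at multiple concentrations; normalized data fitted to concentration-effect curves.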
ASM inhibitor: inhibitors of human secretory acid sphingomyelinase | P17405 | placental ASM, HMU-PC fluorogenic substrate, 60 min | Potency, µM (doses to about 57.5 µM), for inactives: top-dose activity change, negative = inhibition, hits mostly inhibitors | 340,000 compounds, 0.006% hits; further: potency means the concentration at half of the fitted maximal effect
Target sequence (P17405 47-631 limits assumed): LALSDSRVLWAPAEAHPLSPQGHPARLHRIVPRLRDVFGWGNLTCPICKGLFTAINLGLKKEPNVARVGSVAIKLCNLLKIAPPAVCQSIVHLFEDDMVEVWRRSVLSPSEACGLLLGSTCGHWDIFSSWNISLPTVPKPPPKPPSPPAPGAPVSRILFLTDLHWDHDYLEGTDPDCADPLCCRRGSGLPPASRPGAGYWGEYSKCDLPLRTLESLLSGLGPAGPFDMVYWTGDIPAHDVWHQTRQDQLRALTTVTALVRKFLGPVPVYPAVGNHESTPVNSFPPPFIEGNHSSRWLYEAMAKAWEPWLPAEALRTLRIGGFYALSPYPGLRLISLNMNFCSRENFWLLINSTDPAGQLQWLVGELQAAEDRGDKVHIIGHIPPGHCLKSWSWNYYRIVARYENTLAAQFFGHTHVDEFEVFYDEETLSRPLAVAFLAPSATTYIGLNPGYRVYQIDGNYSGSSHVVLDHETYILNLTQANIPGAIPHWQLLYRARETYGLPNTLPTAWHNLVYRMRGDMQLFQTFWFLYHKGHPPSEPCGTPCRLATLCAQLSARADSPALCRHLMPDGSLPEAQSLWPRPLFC
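HMU-PC0 cleavage (9 uM final) by human placental ASM, 60 min at 37 °C following 10 min compound exposure at RT; stopped at pH 10, fluorescence Ex 386/Em 447 nm.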
SW480 rereplic: inducers of DNA re-replication in SW480 colon cancer cells; AID 624297; Potency, µM (top dose mostly 46.1 µM), for the others: top-dose re-replication activation, hits mostly activators; 340,000 compounds, 1.8% hits; SW480 DNA re-replication, Hoechst DNA content imaging, 48 h; further: potency means the concentration at half of the fitted maximal effect; % of control where 0% means no effect; nearly all actives have a fitted effect of over 55% in size
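Image-based read-out: total Hoechst fluorescence of nuclei (405 nm excitation, 500-530 nm emission), with hits raising the fraction of high-intensity nuclei. SW480 colon cells incubated 48 hr with compounds at 37 C.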
Giardia kill: kills Giardia lamblia. 340,000 compounds, 0.15% hits. Giardia lamblia trophozoite viability. activity change, % at 7.66 µM, hits read low; in the data active means activity change below about -80%; inconclusive means between about -30% and that limit;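 further: parasites exposed to compound for two days anaerobically before the ATP read; on the % scale 0 is the no-effect control and ±100 the full control effect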
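Luminescence from cellular ATP indicates surviving trophozoites (100 cells/well) following 48 hrs anaerobic compound treatment at 37 deg C; signal develops 15-30 min at room temperature.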
KB-3-1 tox: KB-3-1 parental cell cytotoxicity. KB-3-1 viability, CellTiter-Glo ATP luminescence, 72 h. Potency, µM (top dose mostly 46.1 µM), hits mostly cytotoxic. 400,000 compounds, 1.4% hits. AID 1347075; further: potency means the concentration at half of the fitted maximal effect; on the % scale 0 is the no-effect control and ±100 the full control effect; nearly all actives have a fitted effect of over 60% in size
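Parental KB-3-1 viability, qHTS format: 72 h compound exposure, 37 °C; CellTiter-Glo; media-only wells and DMSO plates as controls; concentration-effect fits on corrected data.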
MCF10A rerep: induces DNA re-replication in MCF 10a normal breast cells | MCF 10A DNA re-replication, Hoechst nuclear intensity, 48 h | Potency, µM (titrated, usually from 46.1 µM), for the others: top-dose activity, positive = re-replication, usual class: activators | 350,000 compounds, 2.9% hits | AID 624296; further: potency means the concentration at half of the fitted maximal effect; % of control where 0% means no effect; nearly all actives have a fitted effect of over 50% in size
Active calls of the source: *. In the library only some 6.9% were active in any assay of this set; here they are far more common. Unless noted, the call rests on the fitted dose curve; in most records, active means well fitted curve in the direction sought with a large enough effect; inconclusive means small, poorly fitted or top-dose-only effect, or another doubt; inactive means no such curve, though single readings can be large; an effect the other way counts as inactive or inconclusive.

For CCOc1ccc(NC(=O)Cn2cnc3c(oc4ccccc43)c2=O)cc1 the results were KB-V1 cytotox inactive and KB-3-1 tox inactive.
`O=C(COc1ccc(Cl)cc1)Nc1cccc(-c2ccc(N3CCOCC3)nn2)c1` gave KB-V1 cytotox inconclusive, ASM inhibitor -9%, SW480 rereplic 2%, Giardia kill -13, KB-3-1 tox inactive and MCF10A rerep 8%.
`O=C(CCl)N1CCN(S(=O)(=O)Cc2ccccc2)CC1` gave KB-V1 cytotox inconclusive, ASM inhibitor 1%, SW480 rereplic 211%, Giardia kill 18, KB-3-1 tox 23µM* and MCF10A rerep inconclusive.
`O=C(Oc1ccc(NC2=C(Cl)C(=O)c3ccccc3C2=O)cc1)c1ccc([N+](=O)[O-])cc1` gave KB-V1 cytotox inactive, ASM inhibitor 3%, SW480 rereplic -16%, Giardia kill -12, KB-3-1 tox inactive and MCF10A rerep -2%.
C=Cc1ccc(Cn2c(C(=O)O)c(CNCc3cccs3)c3ccc(C)cc32)cc1 was read as KB-V1 cytotox inactive and KB-3-1 tox inactive.
Screening CC(=O)/C=C/n1c(=S)oc2ccccc21 returned KB-V1 cytotox 16µM*, ASM inhibitor 0%, SW480 rereplic 4%, Giardia kill -6, KB-3-1 tox inconclusive and MCF10A rerep 3.3µM*.
Cc1cc(C(=O)CSc2n[nH]c(N)n2)c(C)n1-c1ccc(F)cc1 was read as KB-V1 cytotox 16µM*, ASM inhibitor 3%, SW480 rereplic -2%, Giardia kill 13, KB-3-1 tox inconclusive and MCF10A rerep 6%.
COc1ccc2cc3cc(C(=O)NC(C)C)oc3nc2c1 was read as KB-V1 cytotox 2.3µM*, ASM inhibitor 330%, SW480 rereplic -3%, Giardia kill -8, KB-3-1 tox inactive and MCF10A rerep 6%.
Screening O=c1ccc2cc(S(=O)(=O)NCc3ccc(Cl)cc3)ccc2[nH]1 returned KB-V1 cytotox inactive and KB-3-1 tox inactive.
O=C(CCn1c(=O)[nH]c2ccsc2c1=O)N(CCc1ccccc1)Cc1ccccc1 was read as KB-V1 cytotox 21µM*, ASM inhibitor -18%, SW480 rereplic 0%, Giardia kill -25, KB-3-1 tox inconclusive and MCF10A rerep 7%.
For CCO[C@@H]1OC(C(=O)N2CCOCC2)=C[C@H](c2ccc(C(F)(F)F)cc2)[C@H]1CCCO the results were KB-V1 cytotox inactive, ASM inhibitor 4%, SW480 rereplic -3%, Giardia kill -7, KB-3-1 tox inconclusive and MCF10A rerep -8%.
Screening O=C1N=C(N2CCC(Cc3ccccc3)CC2)S/C1=C/c1cn[nH]c1-c1ccccc1 returned KB-V1 cytotox 23µM*, ASM inhibitor -1%, SW480 rereplic 0%, Giardia kill -5, KB-3-1 tox inactive and MCF10A rerep inconclusive.
FC(F)(F)C(F)(F)C(F)(F)c1nc2ccccc2[nH]1 was read as KB-V1 cytotox inactive and KB-3-1 tox inactive.
COc1ccc(C2=CC(=O)C[C@H](c3ccc(OC)cc3)C2)cc1 was read as KB-V1 cytotox inactive, ASM inhibitor -13%, SW480 rereplic -4%, Giardia kill -9, KB-3-1 tox inactive and MCF10A rerep inconclusive.
For CC(C)(C)NS(=O)(=O)c1cccc(S(=O)(=O)c2cccc(S(=O)(=O)NC(C)(C)C)c2)c1 the results were KB-V1 cytotox 15µM*, ASM inhibitor -4%, SW480 rereplic inconclusive, Giardia kill 9, KB-3-1 tox inactive and MCF10A rerep 21%.
C/C(=N\Nc1cc(-c2ccccc2)nc(-c2ccccc2)n1)c1ccc(O)c(C)c1 was read as KB-V1 cytotox inconclusive, ASM inhibitor -3%, SW480 rereplic inconclusive, Giardia kill -15, KB-3-1 tox inactive and MCF10A rerep 7.3µM*.
